Laboratory results from PubChem BioAssay AID1159580 (chemical genetic matrix, 2015).
“And” between values parts separate entries of the source, which are not always exact repeats. Equal entries are not always repeated. Among all 5,500 compounds or so, about 2,000 (36%) were called active. Another 18% or so got no clear call; they are omitted. Cut-off read from the data, not from the text of the source: active = normalized growth mostly below about 0.91 (no sharp cut-off); inconclusive = no clear call, values can overlap the other calls; inactive = mostly above about 0.92. This is one part of the list.

Test: chemical genetic growth profiling, strain panel (AID 1159580);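 note: tested at 20 µM; growth read once vehicle control cultures reached saturation at 30 °C; 1 = growth at the plate median or of vehicle wells; lower values mean less growth of the strain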
Conditions: growth OD

Measured: normalized growth

C=C1CCC(C2CC(=O)OC2=O)C(=O)CCC2C1CC2(C)C (centres undefined)
inactive: S. cerevisiae deletion strains, locus YAL021C, strain ccr4, hits give low values 0.991 | S. cerevisiae deletion strains, locus YAL026C, strain drs2, hits give low values 1 | S. cerevisiae deletion strains, locus YAL030W, strain snc1, hits give low values 1.01 | S. cerevisiae deletion strains, locus YBL061C, strain skt5, hits give low values 1 | S. cerevisiae deletion strains, locus YBR009C, strain hhf1, hits give low values 1 | S. cerevisiae deletion strains, locus YBR021W, strain FUR4, hits give low values 1 | S. cerevisiae deletion strains, locus YBR023C, strain chs3, hits give low values 1 | S. cerevisiae deletion strains, locus YBR171W, strain sec66, hits give low values 1 | S. cerevisiae deletion strains, locus YBR229C, strain ROT2, hits give low values 1.01 | S. cerevisiae deletion strains, locus YBR231C, strain swc5, hits give low values 1 | S. cerevisiae deletion strains, locus YBR279W, strain paf1, hits give low values 1.01 | S. cerevisiae deletion strains, locus YCL011C, strain gbp2, hits give low values 1 | S. cerevisiae deletion strains, locus YCL016C, strain dcc1, hits give low values 0.993 | S. cerevisiae deletion strains, locus YCL029C, strain bik1, hits give low values 1.02 | S. cerevisiae deletion strains, locus YCL069W, strain vba3, hits give low values 1.02 | S. cerevisiae deletion strains, locus YCR088W, strain abp1, hits give low values 1.01 | S. cerevisiae deletion strains, locus YDL005C, strain med2, hits give low values 1.01 | S. cerevisiae deletion strains, locus YDL035C, strain GPR1, hits give low values 0.995 | S. cerevisiae deletion strains, locus YDL040C, strain nat1, hits give low values 1.01 | S. cerevisiae deletion strains, locus YDL074C, strain BRE1, hits give low values 1.03 | S. cerevisiae deletion strains, locus YDL101C, strain DUN1, hits give low values 1.02 | S. cerevisiae deletion strains, locus YDL134C, strain PPH21, hits give low values 1.04 | S. cerevisiae deletion strains, locus YDL185W, strain tfp1, hits give low values 1.02 | S. cerevisiae deletion strains, locus YDL192W, strain arf1, hits give low values 1.01 | S. cerevisiae deletion strains, locus YDR001C, strain nth1, hits give low values 1 | S. cerevisiae deletion strains, locus YDR069C, strain doa4, hits give low values 0.988 | S. cerevisiae deletion strains, locus YDR101C, strain arx1, hits give low values 0.972 | S. cerevisiae deletion strains, locus YDR137W, strain rgp1, hits give low values 1.01 | S. cerevisiae deletion strains, locus YDR159W, strain sac3, hits give low values 0.97 | S. cerevisiae deletion strains, locus YDR162C, strain NBP2, hits give low values 1 | S. cerevisiae deletion strains, locus YDR195W, strain ref2 0.986 | S. cerevisiae deletion strains, locus YDR297W, strain sur2, hits give low values 1 | S. cerevisiae deletion strains, locus YDR318W, strain mcm21, hits give low values 1 | S. cerevisiae deletion strains, locus YDR334W, strain swr1, hits give low values 1 | S. cerevisiae deletion strains, locus YDR335W, strain msn5, hits give low values 1.02 | S. cerevisiae deletion strains, locus YDR388W, hits give low values 1 | S. cerevisiae deletion strains, locus YDR392W, strain spt3, hits give low values 0.876 | S. cerevisiae deletion strains, locus YDR502C, strain sam2, hits give low values 1.03 | S. cerevisiae deletion strains, locus YEL003W, strain gim4, hits give low values 1.01 | S. cerevisiae deletion strains, locus YEL037C, strain rad23, hits give low values 1.01 | S. cerevisiae deletion strains, locus YEL061C, strain CIN8 (second series), hits give low values 1.01 | S. cerevisiae deletion strains, locus YER015W, strain faa2, hits give low values 1.02 | S. cerevisiae deletion strains, locus YER016W, strain bim1, hits give low values 1 | S. cerevisiae deletion strains, locus YER110C, hits give low values 1.01 | S. cerevisiae deletion strains, locus YER111C, strain swi4, hits give low values 1.01 | S. cerevisiae deletion strains, locus YER155C, strain BEM2 (second series), hits give low values 0.983 | S. cerevisiae deletion strains, locus YER155C, strain BEM2, hits give low values 1.01 | S. cerevisiae deletion strains, locus YER167W, strain BCK2, hits give low values 1 | S. cerevisiae deletion strains, locus YFR010W, strain ubp6, hits give low values 1.01 | S. cerevisiae deletion strains, locus YGL078C, strain dbp3, hits give low values 1.03 | S. cerevisiae deletion strains, locus YGL086W, strain mad1, hits give low values 1.01 | S. cerevisiae deletion strains, locus YGL167C, strain pmr1, hits give low values 1.01 | S. cerevisiae deletion strains, locus YGL173C, strain kem1, hits give low values 1 | S. cerevisiae deletion strains, locus YGL227W, strain vid30, hits give low values 1.01 | S. cerevisiae deletion strains, locus YGL240W, strain doc1, hits give low values 0.987 | S. cerevisiae deletion strains, locus YGL248W, strain PDE1, hits give low values 1.04 | S. cerevisiae deletion strains, locus YGL253W, strain hxk2, hits give low values 1.03 | S. cerevisiae deletion strains, locus YGR078C, strain PAC10, hits give low values 1.04 | S. cerevisiae deletion strains, locus YGR135W, strain pre9, hits give low values 1.05 | S. cerevisiae deletion strains, locus YGR252W, strain gcn5, hits give low values 1.09 | S. cerevisiae deletion strains, locus YHR013C, strain ard1, hits give low values 1.01 | S. cerevisiae deletion strains, locus YHR027C, strain rpn1, hits give low values 1 | S. cerevisiae deletion strains, locus YHR030C, strain SLT2, hits give low values 0.975 | S. cerevisiae deletion strains, locus YHR079C, strain IRE1 (second series), hits give low values 1.01 | S. cerevisiae deletion strains, locus YHR079C, strain IRE1, hits give low values 0.974 | S. cerevisiae deletion strains, locus YHR094C, strain hxt1, hits give low values 0.995 | S. cerevisiae deletion strains, locus YHR129C, strain ARP1, hits give low values 1.02 | S. cerevisiae deletion strains, locus YHR142W, strain chs7, hits give low values 1.04 | S. cerevisiae deletion strains, locus YHR200W, strain rpn10, hits give low values 1.03 | S. cerevisiae deletion strains, locus YIL066C, strain RNR3, hits give low values 1.01 | S. cerevisiae deletion strains, locus YIL073C, strain SPO22, hits give low values 1.02 | S. cerevisiae deletion strains, locus YIL125W, strain kgd1, hits give low values 0.98 | S. cerevisiae deletion strains, locus YIR030C, strain dcg1, hits give low values 1.01 | S. cerevisiae deletion strains, locus YJL092W, strain hpr5, hits give low values 1.02 | S. cerevisiae deletion strains, locus YJL095W, strain BCK1 (second series), hits give low values 1 | S. cerevisiae deletion strains, locus YJL095W, strain BCK1, hits give low values 1.06 and 0.979 | S. cerevisiae deletion strains, locus YJL115W, strain asf1, hits give low values 0.999 | S. cerevisiae deletion strains, locus YJL129C, strain trk1, hits give low values 0.989 | S. cerevisiae deletion strains, locus YJL134W, strain LCB3, hits give low values 0.997 | S. cerevisiae deletion strains, locus YJL154C, strain vps35, hits give low values 1.02 | S. cerevisiae deletion strains, locus YJL164C, strain tpk1, hits give low values 1 | S. cerevisiae deletion strains, locus YJL166W, strain qcr8, hits give low values 1 | S. cerevisiae deletion strains, locus YJL168C, strain set2, hits give low values 1.02 | S. cerevisiae deletion strains, locus YJL187C, strain SWE1 (second series), hits give low values 1.04 | S. cerevisiae deletion strains, locus YJR066W, strain TOR1, hits give low values 0.929 | S. cerevisiae deletion strains, locus YJR075W, strain HOC1, hits give low values 1.02 | S. cerevisiae deletion strains, locus YKL009W, strain mrt4, hits give low values 1 | S. cerevisiae deletion strains, locus YKL068W, hits give low values 1 | S. cerevisiae deletion strains, locus YKL085W, strain MDH1 (second series), hits give low values 1 | S. cerevisiae deletion strains, locus YKL085W, strain MDH1, hits give low values 1 | S. cerevisiae deletion strains, locus YKL160W, strain elf1, hits give low values 1 | S. cerevisiae deletion strains, locus YKR001C, strain vps1, hits give low values 1 | S. cerevisiae deletion strains, locus YKR026C, strain gcn3, hits give low values 1.01 | S. cerevisiae deletion strains, locus YKR091W, strain srl3, hits give low values 1 | S. cerevisiae deletion strains, locus YLL001W, strain dnm1, hits give low values 1.01 | S. cerevisiae deletion strains, locus YLL026W, hits give low values 1 | S. cerevisiae deletion strains, locus YLL041C, strain sdh2, hits give low values 1.01 | S. cerevisiae deletion strains, locus YLR027C, strain aat2, hits give low values 1.02 | S. cerevisiae deletion strains, locus YLR039C, strain RIC1, hits give low values 1.04 | S. cerevisiae deletion strains, locus YLR058C, strain SHM2, hits give low values 1 | S. cerevisiae deletion strains, locus YLR102C, strain apc9, hits give low values 1.01 | S. cerevisiae deletion strains, locus YLR113W, strain HOG1, hits give low values 0.946 | S. cerevisiae deletion strains, locus YLR221C, strain rsa3, hits give low values 0.99 | S. cerevisiae deletion strains, locus YLR258W, strain gsy2, hits give low values 1.03 | S. cerevisiae deletion strains, locus YLR262C, strain YPT6 (second series), hits give low values 0.993 | S. cerevisiae deletion strains, locus YLR268W, strain sec22, hits give low values 0.975 | S. cerevisiae deletion strains, locus YLR320W, strain mms22, hits give low values 0.999 | S. cerevisiae deletion strains, locus YLR330W, strain CHS5, hits give low values 1.01 | S. cerevisiae deletion strains, locus YLR342W, strain FKS1, hits give low values 1 | S. cerevisiae deletion strains, locus YLR357W, strain rsc2, hits give low values 1.03 | S. cerevisiae deletion strains, locus YLR370C, strain arc18, hits give low values 1.01 | S. cerevisiae deletion strains, locus YLR371W, strain rom2, hits give low values 0.997 | S. cerevisiae deletion strains, locus YLR384C, strain iki3, hits give low values 1.01 | S. cerevisiae deletion strains, locus YLR418C, strain cdc73, hits give low values 1.09 | S. cerevisiae deletion strains, locus YML016C, strain PPZ1, hits give low values 1.01 | S. cerevisiae deletion strains, locus YML032C, strain rad52, hits give low values 0.999 | S. cerevisiae deletion strains, locus YML120C, strain ndi1, hits give low values 1 | S. cerevisiae deletion strains, locus YML124C, strain tub3, hits give low values 1 | S. cerevisiae deletion strains, locus YMR058W, strain fet3, hits give low values 1.02 | S. cerevisiae deletion strains, locus YMR078C, strain ctf18, hits give low values 1 | S. cerevisiae deletion strains, locus YMR125W, strain sto1, hits give low values 1 | S. cerevisiae deletion strains, locus YMR129W, hits give low values 1.01 | S. cerevisiae deletion strains, locus YMR205C, strain PFK2, hits give low values 0.98 | S. cerevisiae deletion strains, locus YMR223W, strain ubp8, hits give low values 1.01 | S. cerevisiae deletion strains, locus YMR231W, strain pep5, hits give low values 0.991 | S. cerevisiae deletion strains, locus YMR263W, strain SAP30, hits give low values 1.01 | S. cerevisiae deletion strains, locus YMR307W, strain GAS1, hits give low values 1.06 | S. cerevisiae deletion strains, locus YNL067W, strain RPL9B, hits give low values 1.02 | S. cerevisiae deletion strains, locus YNL071W, strain lat1, hits give low values 1.01 | S. cerevisiae deletion strains, locus YNL153C, strain GIM3, hits give low values 1.03 | S. cerevisiae deletion strains, locus YNL183C, strain NPR1, hits give low values 0.937 | S. cerevisiae deletion strains, locus YNL209W, strain ssb2, hits give low values 1 | S. cerevisiae deletion strains, locus YNL233W, strain BNI4, hits give low values 1.04 | S. cerevisiae deletion strains, locus YNL248C, strain rpa49, hits give low values 0.928 | S. cerevisiae deletion strains, locus YNL250W, strain rad50, hits give low values 1.03 | S. cerevisiae deletion strains, locus YNL271C, strain bni1, hits give low values 1.01 | S. cerevisiae deletion strains, locus YNL298W, strain CLA4, hits give low values 0.993 | S. cerevisiae deletion strains, locus YNL307C, strain MCK1, hits give low values 1.01 | S. cerevisiae deletion strains, locus YNL322C, strain KRE1 (second series), hits give low values 0.989 | S. cerevisiae deletion strains, locus YNR049C, strain mso1, hits give low values 1.01 | S. cerevisiae deletion strains, locus YNR052C, strain pop2, hits give low values 1.01 | S. cerevisiae deletion strains, locus YOL012C, strain htz1 0.988 | S. cerevisiae deletion strains, locus YOL147C, strain pex11, hits give low values 1 | S. cerevisiae deletion strains, locus YOR001W, strain rrp6, hits give low values 0.976 | S. cerevisiae deletion strains, locus YOR061W, strain CKA2, hits give low values 0.991 | S. cerevisiae deletion strains, locus YOR069W, strain VPS5, hits give low values 1.01 | S. cerevisiae deletion strains, locus YOR070C, strain gyp1, hits give low values 1.02 | S. cerevisiae deletion strains, locus YOR080W, strain dia2, hits give low values 0.993 | S. cerevisiae deletion strains, locus YOR083W, strain WHI5, hits give low values 0.997 | S. cerevisiae deletion strains, locus YOR106W, strain vam3, hits give low values 1.02 | S. cerevisiae deletion strains, locus YOR136W, strain idh2, hits give low values 1.01 | S. cerevisiae deletion strains, locus YOR144C, strain elg1, hits give low values 0.996 | S. cerevisiae deletion strains, locus YOR184W, strain ser1, hits give low values 0.98 | S. cerevisiae deletion strains, locus YOR231W, strain MKK1, hits give low values 0.964 | S. cerevisiae deletion strains, locus YOR265W, strain rbl2, hits give low values 0.995 | S. cerevisiae deletion strains, locus YOR270C, strain vph1, hits give low values 1.01 | S. cerevisiae deletion strains, locus YOR290C, strain snf2, hits give low values 0.952 | S. cerevisiae deletion strains, locus YOR316C, strain cot1, hits give low values 1.02 | S. cerevisiae deletion strains, locus YPL051W, strain arl3, hits give low values 1 | S. cerevisiae deletion strains, locus YPL078C, strain atp4, hits give low values 1 | S. cerevisiae deletion strains, locus YPL106C, strain sse1, hits give low values 1 | S. cerevisiae deletion strains, locus YPL240C, strain hsp82, hits give low values 1 | S. cerevisiae deletion strains, locus YPL256C, strain CLN2, hits give low values 0.962 | S. cerevisiae deletion strains, locus YPR119W, strain clb2, hits give low values 1 | S. cerevisiae deletion strains, locus YPR141C, strain kar3, hits give low values 1 | S. cerevisiae deletion strains, locus YPR163C, strain tif3, hits give low values 1 | S. cerevisiae deletion strains, locus YPR167C, strain met16, hits give low values 1 | S. cerevisiae deletion strains, strain wtn01, hits give low values 0.997 | S. cerevisiae strains, strain wild type, hits give low values 0.999
